Assay outcomes: PubChem BioAssay, National Center for Advancing Translational Sciences (NCATS)
Lassa entry inh = qHTS for Inhibitors of binding or entry into cells for Lassa Virus; Lassa virus pseudotype entry inhibition, cell reporter; Potency, µM (series often up to 37.9 µM), actives largely listed as inhibitors; hit rate 1.2% among 300,000; AID 540256, 2011; calls by dose curve; tested in HEK293 cells; further: nearly all actives have a fitted effect of over 50% in size
FMDV antiviral = High Throughput Screening for Foot and Mouth Disease Virus Antivirals. FMDV antiviral cell-based qHTS. hit rate 1.2% among 410,000. AID 1159524, 2015. Potency, µM (doses to about 57.9 µM), hits mostly inhibitors; calls by dose curve; tested in HEK293T cells; further: read-out not given here; nearly all actives have a fitted effect of over 45% in size
SARS PLpro yeast = qHTS of Yeast-based Assay for SARS-CoV PLP | S. cerevisiae expressing SARS-CoV PLpro, growth rescue | Potency, µM (series often up to 32.9 µM), most hits filed as activators | hit rate 0.19% among 330,000 | AID 485353, 2010; calls by dose curve; further: nearly all actives have a fitted effect of over 55% in size
HCMV inh = qHTS Assay for inhibitors of the human cytomegalovirus (HCMV) | activity change, negative = inhibition, % at 57.5 µM | hit rate 4.5% among 410,000 | HFF cells, HCMV-luciferase reporter, 72 h; stronger effect = lower value; in the data active means activity change below about -60%; inconclusive means no clear call, values can overlap the other calls; inactive means above about -39%
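Screen run at 2 compound doses on HFFs infected with reporter HCMV, MOI 1 PFU/cell. Luciferase activity from cell lysates at 72 h post infection gave inhibition relative to buffer-only and Salinomycin wells.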
Marburg entry inh = qHTS for inhibitors of binding or entry into cells for Marburg Virus; Marburg virus pseudotyped entry inhibition, cell reporter; Potency, µM (highest dose often 37.8 µM), hits mostly inhibitors; hit rate 1.8% among 300,000; calls by dose curve; tested in HEK293 cells
HCV inhibitor = qHTS Assay for Inhibitors of Hepatitis C Virus (HCV) | Potency, µM (highest dose often 41.8 µM), hits mostly inhibitors | Huh7.5.1 HCVcc-Cre infection, luciferase reporter, 44 h | hit rate 3.4% among 340,000 | AID 651820, 2012; active means well fitted inhibition curve with a large enough effect; inconclusive means small, poorly fitted or top-dose-only effect, or another doubt; inactive means no such curve, though single readings can be large or run the other way
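Luciferase read-out (15 sec integration) after a 15 min room-temperature substrate step quantifies HCVcc-Cre infection. Cells, 1,000 per well, had compound added 4 h post-plating, then virus at ~0.5 moi, and were cultured 44 h.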
Hits are given with their value; 0 = inactive; ? = inconclusive; - = no result shown; ! = not confirmed by another sample. Hits are enriched below; roughly 8% of the tested compounds scored in any of these assays.

SMILES	Lassa entry inh	FMDV antiviral	SARS PLpro yeast	HCMV inh	Marburg entry inh	HCV inhibitor
COc1cccc(NC(=O)c2nc(SC)ncc2Cl)c1	0	0	0	0	0	0
CC1CCC(C(C)C)C(OCC(O)CN2CCN(Cc3ccccc3)CC2)C1 (centres undefined)	8.91µM	?	0	?	?	?
COc1cc(OC)c(NC(=O)CCCn2nc(C)c3c(C)n(-c4ccccc4)nc3c2=O)cc1Cl	0	?	-	0	-	-
CNC(=S)N/N=C/c1cn(Cc2ccc(F)cc2)c2ccccc12	?	?	0	0	?	32µM
Cc1ccc(CN2CCN(C3CCN(C(=O)Nc4ccc(C)cc4Cl)CC3)C(=O)C2=O)cc1	0	0	-	0	-	-
COc1ccc(-c2nc3c(c(=O)[nH]c(=O)n3Cc3ccccc3)n2CCO)cc1	2.24µM	0	0	0	0	0
COc1cccc(CN2CCC(n3cc(C(=O)NC4CCCC4)nn3)CC2)c1O	-	0	-	-	-	-
COc1ccc(CN(C)CC(=O)Nc2sc3c(c2C#N)CCC3)cc1OC	-	0	0	0	-	11µM
O=C1CC[C@@H](C(=O)NCC2Cc3cc(Cl)cc(-c4ccc5[nH]ccc5c4)c3O2)N1 (some centres undefined)	-	0	-	-	-	-
CC(=O)Nc1cccc(Nc2nc(-c3ccccc3)nc3ccccc23)c1	0	?	0	0	?	6.3µM
COc1ccc(CCNC(=O)CCc2c(C)nc3c(c(C)nn3-c3ccc(C)cc3)c2C)c(OC)c1	?	0	-	0	0	-
COC(=O)c1[nH]c2cccc(Cl)c2c1NC(=O)CN(C)C1CCCCC1	0	0	0	0	11µM	?
O=c1ccc(S(=O)(=O)N2CCCC2)cn1Cc1ccc(Cl)cc1Cl	-	?	0	0	-	6.3µM
CCC/C(O)=C1\C(=O)CC(C)(C)CC1=Nc1ccc(OC)cc1OC	0	0	0	0	2µM	0
CCOC(=O)c1c(NC(=O)CN2CCCCC2)sc2c1CCC(C=O)=C2Cl	0	?	0	0	0	2.2µM
CCN1CCN(c2ccc(S(=O)(=O)N3CCOCC3)cc2NC(=O)CCC(C)C)CC1	0	0	0	0	0	0
Cc1cccc(NC(=O)CSCC(=O)Nc2cccc(S(=O)(=O)N3CCCCCC3)c2)c1	0	0	0	0	0	0
Cn1c(=O)[nH]c(=O)c2c1nc(N1CCOCC1)n2Cc1ccccc1	0	0	-	0	-	-
Nc1nonc1C(=O)N1CCCC1	0	0	0	0	0	0
CC1CCN(S(=O)(=O)c2ccc(NC(=O)Cn3nnc(-c4ccccc4)n3)cc2)CC1	0	0	0	0	?	0
Cc1cc(Cn2nnc3ccccc32)c(O)c(C(C)(C)C)c1	-	0	0	0	-	10µM
COc1ccc(-c2nnc(SCC(=O)/C(C#N)=C(\C)N)o2)cc1	?	0	0	0	?	?
Cc1ccc(Cl)cc1N1CCN(C(=O)c2ccc(CN3CCOCC3)cc2)CC1	0	-	0	0	?	25µM
Cc1cccc(NC(=O)CSc2nc(=O)n(CCN3CCOCC3)c3c2CCC3)c1	0	0	-	0	-	-
CCN1C(C(=O)c2ccccc2)=C(OC(=O)COc2ccccc2)c2ccccc2S1(=O)=O	0	0	-	-60.2	0	-
SMILES	Lassa entry inh	FMDV antiviral	SARS PLpro yeast	HCMV inh	Marburg entry inh	HCV inhibitor
Cc1cccc(CNC(=O)c2cnn(-c3ncc(C)c(-c4ccc(F)cc4)n3)c2C)n1	-	0	-	-	-	-
Cc1c(Cl)cccc1N/C(SCC(=O)N1CCCCCC1)=C(/C#N)c1nc2ccccc2s1	?	?	0	-101.3	11.2µM	?
COc1ccc(C(CC(=O)N2CCCC(C)C2)c2c(OC)cc(OC)c3ccc(=O)oc23)cc1 (centres undefined)	-	0	0	0	-	11µM
O=C(NCC1CCCN(Cc2ccccc2F)C1)c1cccc(C(F)(F)F)c1 (centres undefined)	0	0	0	?	?	11.2µM
CCOc1cccc2sc(N(CCN(C)C)C(=O)/C=C/c3cccs3)nc12	?	?	0	-	?	32µM
C#CCN1CC(=O)N(COC(=O)C2C(C=C(C)C)C2(C)C)C1=O (centres undefined)	-	-	-	0	-	-
COCCNC(=O)CSc1nc2cc3c(cc2c(=O)n1CCCC(=O)NCc1ccc(OC)cc1)OCO3	?	0	0	-62!	0	0
CCN(C(=O)C(C)N1C(=O)/C(=C/c2cccs2)SC1=S)C1CCS(=O)(=O)C1 (centres undefined)	-	0	?	-63.5	-	0
